A short description of assay [1]: probe aShh binding to arrayed compounds – biochemical, biotinylated probe, 635/667 nm fluorescence, primary screen (AID 1114).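 Further: probe is biotin-labelled aShh protein from a stem cell growth factor screen; measures binding of labelled protein to compounds printed on the slide; score merges feature fluorescence at 667 nm with signal-to-noise.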 The following applies: small-molecule microarray, higher = more signal.
Assay [2] in a line: probe aNog binding to arrayed compounds – biochemical, biotinylated probe, 635/667 nm fluorescence, primary screen (AID 1115).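 Further: probe is biotinylated aNog protein used at 0.15 µg/mL for 1 h at 4 C; z-score combines 667 nm fluorescence of each spot with its signal to noise.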 Particulars: small-molecule microarray, higher = more signal.
For assay [3], the target named is Torsin-1A-interacting protein 1 (Homo sapiens) (UniProt Q5JTV8). In words: compound microarray binding of lysate hLAP1 – cell lysate, small-molecule microarray, COS7 lysate, 635/667 nm fluorescence, primary screen (AID 1116). Particulars: 635 nm fluorescence, higher = more signal.
The next assay has as its target Albumin (Bos taurus) (UniProt P02769). The assay is described as follows: compounds binding labelled BSA control protein – biochemical, small-molecule microarray, Alexa647 label, 635/667 nm fluorescence, artefact control for SMM control protein annotation, profiling panel (AID 1118).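 Further: score merges 667 nm emission intensity and signal-to-noise per printed compound spot.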 Particulars: BSA-A647 binding, fluorescence 635 nm, higher = more signal.
A short description of assay [4]: probe aXIP binding to arrayed compounds – biochemical, NeuroSMM set, 635/667 nm fluorescence, primary screen (AID 1119).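 Further: probe is the protein aXip251-270 applied at 1 µg/mL to compound-printed slides; binding of probe to printed compounds measured as 667 nm fluorescence plus signal to noise.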 The following applies: small-molecule microarray, higher = more signal, called active from +8 up or from −8 down.
Assay [5] in a line: probe aNOTCH3 binding on compound microarray – biochemical, small-molecule microarray, 635/667 nm fluorescence, primary screen (AID 1120).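 Further: probe is a biotin-tagged antibody raised against NOTCH3 rather than NOTCH3 protein; score merges spot fluorescence near 667 nm with spot signal to noise.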 Particulars: higher = more signal.
Assay [6] is described as follows: probe aNOTCH2 binding on compound microarray – biochemical, small-molecule microarray, 635/667 nm fluorescence, primary screen (AID 1121).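 Further: score merges feature fluorescence read at 667 nm with its signal to noise.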 The following applies: higher = more signal.
The target in assay [7] is Carbonic anhydrase 2 (Homo sapiens) (UniProt P00918). The assay is described as follows: compounds binding carbonic anhydrase 2 – biochemical, small-molecule microarray, Alexa647-labelled CAII, profiling panel (AID 1122). The following applies: CAII-A647 binding fluorescence, higher = more signal.
Assay [8] in a line: COS7 lysate on small-molecule microarray, probe aHis, 635 nm (AID 1123).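 Further: z-score combines 667nm fluorescence intensity with signal-to-noise per printed compound spot.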 The following applies: COS7 cell lysate, fluorescence, higher = more signal.
Assay [9] is described as follows: probe aLAP1 signal on lysate-treated microarray – cell lysate, small-molecule microarray, COS7 lysate, primary screen (AID 1124).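 Further: lysate comes from COS7 cells expressing LAP1 and is applied at 0.3 µg/mL; score merges spot fluorescence near 667 nm with signal-to-noise over triplicate slides.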 The following applies: probe aLAP1, fluorescence, higher = more signal.
A further assay concerns Sam68 (KHDRBS1). The assay is described as follows: compounds binding KHDRBS1 protein – biochemical, small-molecule microarray, 635 nm fluorescence, primary screen (AID 1125).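 Further: score merges 667 nm channel intensity with signal to noise over triplicate slides.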 Particulars: higher = more signal.
The subject of assay [10] is Chordin-like protein 2 (CHRDL2). The assay is described as follows: compounds binding chordin-like 2 – biochemical, small-molecule microarray, 635 nm fluorescence, primary screen (AID 1126).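 Further: printed compound slides probed with Chrdl2 protein at 4 µg/mL for 1 h at 4 C; score merges 667 nm emission intensity with signal to noise over three replicate slides.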 Particulars: fluorescence 635 nm, higher = more signal.
For assay [11], the target named is Concanavalin-A (Canavalia ensiformis) (UniProt P02866). In words: compounds binding concanavalin A lectin – biochemical, small-molecule microarray, Alexa647 label, 635 nm, artefact control for SMM control protein annotation, primary screen (AID 1127).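 Further: z combines 667 nm emission intensity with signal-to-noise across three replicate slides.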 The following applies: ConA-A647 binding fluorescence, higher = more signal.
Assay [12] is described as follows: compounds binding Alexa647 anti-His antibody – biochemical, small-molecule microarray, 635 nm fluorescence, artefact control for SMM control protein annotation, primary screen (AID 1128).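 Further: score merges feature fluorescence with signal-to-noise for each printed compound spot.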 The following applies: higher = more signal.
The test system of assay [13] is Human papillomavirus type 1a E7 protein (residues 1-88). In words: HPV1a E7 small-molecule binders, primary screen, biochemical, small-molecule microarray, residues 1-88, 635 nm (AID 1129). Particulars: small-molecule microarray binding, fluorescence 635 nm; higher = more signal.
The target in assay [14] is Focal adhesion kinase 1 (Homo sapiens) (UniProt Q05397). In words: PTK2 protein binding on printed compound slides – biochemical, small-molecule microarray, 635/667 nm fluorescence, BSA, DTT, primary screen (AID 1130).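 Further: composite of spot emission at 667 nm and signal to noise over triplicate slides.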 Particulars: 635 nm fluorescence, higher = more signal.
Assay [15] has as its system Fibrinogen (Alexa647-labelled). In words: Alexa647-fibrinogen binding to printed small molecules – biochemical, small-molecule microarray, 635/667 nm fluorescence, artefact control for SMM control-protein annotation, profiling panel (AID 1131).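 Further: z-score merges 667 nm fluorescence with per-spot signal-to-noise over triplicate slides.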 The following applies: fibrinogen-A647 binding fluorescence, higher = more signal.
In assay [16] the target is Follistatin (Homo sapiens) (UniProt P19883). The assay is described as follows: FST protein binding to printed compounds – biochemical, small-molecule microarray, 635/667 nm fluorescence, primary screen (AID 1132). The following applies: 635 nm fluorescence, higher = more signal.
Assay [17] concerns the target Fibroblast growth factor 2 (Homo sapiens) (UniProt P09038). In words: basic fibroblast growth factor binding to printed compounds – biochemical, small-molecule microarray, 635/667 nm fluorescence, primary screen (AID 1133). The following applies: FGF2, fluorescence 635/667, higher = more signal.
Assay [18] is described as follows: JC-1 mitochondrial potential readout, lung cancer cells – cell-based, A549, JC-1 fluorescence, basal, 24 h, 100 nL, profiling panel (AID 1138).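 Further: A549 lung adenocarcinoma cells under basal conditions with no added stimulus; test concentration not given here.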 Particulars: higher = more signal.

Consider five compounds from PubChem BioAssay.

Active and inactive are the calls of the source.

Chain of Torsin-1A-interacting protein 1 (Homo sapiens) (Q5JTV8 whole entry, looked up): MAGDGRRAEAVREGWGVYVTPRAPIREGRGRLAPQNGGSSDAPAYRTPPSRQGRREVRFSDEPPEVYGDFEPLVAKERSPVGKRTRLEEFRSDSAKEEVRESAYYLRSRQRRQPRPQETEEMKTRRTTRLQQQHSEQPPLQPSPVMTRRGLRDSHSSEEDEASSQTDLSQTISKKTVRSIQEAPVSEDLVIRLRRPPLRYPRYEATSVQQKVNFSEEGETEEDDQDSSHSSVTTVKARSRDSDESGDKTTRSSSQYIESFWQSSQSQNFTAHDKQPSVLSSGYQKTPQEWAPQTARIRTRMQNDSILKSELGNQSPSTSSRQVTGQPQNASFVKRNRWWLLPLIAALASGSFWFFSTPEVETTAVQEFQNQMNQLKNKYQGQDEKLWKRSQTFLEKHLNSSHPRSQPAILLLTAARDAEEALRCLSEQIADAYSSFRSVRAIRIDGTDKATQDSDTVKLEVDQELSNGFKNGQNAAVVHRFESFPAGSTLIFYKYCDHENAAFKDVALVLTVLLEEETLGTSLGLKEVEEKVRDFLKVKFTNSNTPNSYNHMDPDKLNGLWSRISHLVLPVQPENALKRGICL
Chain of Follistatin (Homo sapiens) (P19883 whole entry, looked up): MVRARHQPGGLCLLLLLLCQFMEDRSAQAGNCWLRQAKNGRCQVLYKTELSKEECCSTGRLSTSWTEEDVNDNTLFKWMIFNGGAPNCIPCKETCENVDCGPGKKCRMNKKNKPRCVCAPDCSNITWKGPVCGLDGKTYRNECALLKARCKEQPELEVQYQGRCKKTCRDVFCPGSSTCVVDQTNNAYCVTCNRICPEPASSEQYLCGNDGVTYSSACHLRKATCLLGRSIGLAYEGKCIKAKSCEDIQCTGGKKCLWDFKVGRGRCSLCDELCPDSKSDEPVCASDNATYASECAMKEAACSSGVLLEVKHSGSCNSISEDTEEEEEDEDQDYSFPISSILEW
Chain of Focal adhesion kinase 1 (Homo sapiens) (Q05397 whole entry, looked up): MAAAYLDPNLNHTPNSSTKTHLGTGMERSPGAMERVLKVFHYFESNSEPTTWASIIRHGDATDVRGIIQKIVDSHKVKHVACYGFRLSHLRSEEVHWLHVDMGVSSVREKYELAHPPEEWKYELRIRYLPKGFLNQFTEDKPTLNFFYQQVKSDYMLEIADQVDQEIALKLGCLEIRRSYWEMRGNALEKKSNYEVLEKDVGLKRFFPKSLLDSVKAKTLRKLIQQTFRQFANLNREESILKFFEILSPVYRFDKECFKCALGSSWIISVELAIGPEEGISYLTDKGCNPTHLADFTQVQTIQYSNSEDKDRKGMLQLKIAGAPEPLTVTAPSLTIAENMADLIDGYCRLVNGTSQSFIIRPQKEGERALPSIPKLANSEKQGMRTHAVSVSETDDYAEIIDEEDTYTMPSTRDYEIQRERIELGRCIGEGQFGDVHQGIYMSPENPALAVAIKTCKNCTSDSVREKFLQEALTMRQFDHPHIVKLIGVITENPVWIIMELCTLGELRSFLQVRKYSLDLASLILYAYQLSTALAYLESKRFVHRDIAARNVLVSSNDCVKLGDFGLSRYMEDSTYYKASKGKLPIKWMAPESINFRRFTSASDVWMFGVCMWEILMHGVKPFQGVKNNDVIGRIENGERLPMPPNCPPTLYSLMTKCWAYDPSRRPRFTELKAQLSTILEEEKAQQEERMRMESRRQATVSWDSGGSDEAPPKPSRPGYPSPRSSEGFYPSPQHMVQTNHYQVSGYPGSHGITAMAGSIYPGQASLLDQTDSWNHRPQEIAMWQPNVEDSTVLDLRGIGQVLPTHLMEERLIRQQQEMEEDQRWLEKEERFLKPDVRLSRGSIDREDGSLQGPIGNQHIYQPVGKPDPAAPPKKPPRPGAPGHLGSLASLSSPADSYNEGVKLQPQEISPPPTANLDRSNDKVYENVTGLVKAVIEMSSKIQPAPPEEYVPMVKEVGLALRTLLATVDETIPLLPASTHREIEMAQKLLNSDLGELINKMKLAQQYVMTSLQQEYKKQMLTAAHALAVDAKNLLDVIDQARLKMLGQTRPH
Chain of Albumin (Bos taurus) (P02769 whole entry, looked up): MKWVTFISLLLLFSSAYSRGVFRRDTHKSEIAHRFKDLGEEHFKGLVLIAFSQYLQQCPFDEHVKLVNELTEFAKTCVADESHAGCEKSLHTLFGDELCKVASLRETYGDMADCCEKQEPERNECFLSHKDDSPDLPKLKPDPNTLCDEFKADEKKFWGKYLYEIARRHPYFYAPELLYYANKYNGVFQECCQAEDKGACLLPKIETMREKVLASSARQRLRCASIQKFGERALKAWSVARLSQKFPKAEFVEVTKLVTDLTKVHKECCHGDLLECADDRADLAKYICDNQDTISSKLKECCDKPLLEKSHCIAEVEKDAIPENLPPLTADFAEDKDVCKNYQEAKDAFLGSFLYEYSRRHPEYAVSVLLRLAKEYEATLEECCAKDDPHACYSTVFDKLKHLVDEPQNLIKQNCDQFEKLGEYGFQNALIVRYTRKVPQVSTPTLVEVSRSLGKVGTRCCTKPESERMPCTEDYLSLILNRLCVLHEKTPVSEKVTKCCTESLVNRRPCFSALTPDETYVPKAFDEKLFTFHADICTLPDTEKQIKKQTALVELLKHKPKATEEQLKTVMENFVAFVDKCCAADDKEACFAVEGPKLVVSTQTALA
Chain of Concanavalin-A (Canavalia ensiformis) (P02866 whole entry, looked up): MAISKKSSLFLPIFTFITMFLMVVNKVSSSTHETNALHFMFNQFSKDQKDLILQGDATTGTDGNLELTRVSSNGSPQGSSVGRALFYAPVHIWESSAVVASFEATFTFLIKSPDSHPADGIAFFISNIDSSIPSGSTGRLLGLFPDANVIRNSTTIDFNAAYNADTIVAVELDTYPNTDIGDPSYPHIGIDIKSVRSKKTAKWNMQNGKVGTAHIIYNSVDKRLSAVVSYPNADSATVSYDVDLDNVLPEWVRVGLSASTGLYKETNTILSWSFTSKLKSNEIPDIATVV
Chain of Fibroblast growth factor 2 (Homo sapiens) (P09038 whole entry, looked up): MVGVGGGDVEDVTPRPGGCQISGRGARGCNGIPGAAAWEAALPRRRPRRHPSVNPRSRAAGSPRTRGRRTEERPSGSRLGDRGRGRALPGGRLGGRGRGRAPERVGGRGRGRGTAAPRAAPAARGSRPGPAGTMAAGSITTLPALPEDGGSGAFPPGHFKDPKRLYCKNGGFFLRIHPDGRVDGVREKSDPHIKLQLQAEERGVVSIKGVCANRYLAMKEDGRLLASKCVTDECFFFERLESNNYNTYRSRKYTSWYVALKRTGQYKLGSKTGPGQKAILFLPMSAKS

On to `CC(=O)NCCCC[C@@H]1NC(=O)[C@@H]2C[C@H](C(=O)O)[C@H](c3cccc(OCCO)c3)N2C1=O`, for which the composite z-score in assay [1] is -0.0626; in assay [2], -0.37; in assay [3] it was 0.947; with Albumin (Bos taurus) it was -1.33; in assay [5], -0.126; in [6], -0.146. In addition, the composite z-score is 0.276 in assay [7]; 0.348 in [8]; 0.0927 in assay [9]; 1.34 in the assay with Sam68 (KHDRBS1); 1.31 in [10]; 1.15 in [11]. Also, the composite z-score was found to be 2 in assay [12]; 1.07 in assay [13]; 0.341 in assay [14]; 0.041 in assay [15]; 1.35 in [16]; 1.73 in assay [17]. Besides, the composite Z-score in assay [4] was 0.274 (inactive). In assay [18], the z-score was determined as 1.2.
On to `CC(C)CCC[C@@H](C)[C@H]1CC[C@@]2(C)C3=C(CC[C@]12C)[C@@]1(C)CC[C@H](OC(=O)CCl)C(C)(C)C1CC3` (stereo not given in full), for which the composite z-score in [1] is -0.424; in assay [2], 0.0983; in [3], 0.247; in the assay with Albumin (Bos taurus), 0.256; in [5], 0.183; in [6], -0.0829. The composite z-score in assay [7] was 0.153; in [8], 0.555; in assay [9], -0.0674; with Sam68 (KHDRBS1), 0.404; in [10], 0.549; in [11], 0.47. For the same compound, the composite z-score in assay [12] is -0.107; in assay [13], 0.708; in assay [14], 0.272; in assay [15], 0.649; in assay [16], 0.409; in assay [17], 0.363. Besides, the composite Z-score in [4] was 0.222 (inactive). The same compound gave a z-score in [18] of 1.35.
For `C=C(COC)C(=O)CC[C@@H](OC(=O)c1ccccc1-c1ccccc1C(=O)O)c1cccc(OCCO)c1`, the composite z-score in [1] is -0.153; in assay [2], 0.176; in assay [3], 0.671; with Albumin (Bos taurus), -0.39; in [5] it was -0.15; in [6] it was -0.154. For the same compound, the composite z-score is 0.713 in [7]; 0.19 in assay [8]; -0.402 in assay [9]; -0.296 with Sam68 (KHDRBS1); 0.192 in assay [10]; 0.375 in assay [11]. For the same compound, the composite z-score was -1.24 in [12]; -0.533 in [13]; -0.508 in assay [14]; -0.661 in assay [15]; 1.27 in assay [16]; 0.866 in assay [17]. The composite Z-score in assay [4] is -0.122 (inactive). For the same compound, the z-score in [18] was determined as 1.46.
Turning to `CC(C)C[C@@H]1NC(=O)[C@@]23C(=O)N[C@@H](Cc4ccccc4)C2[C@H](C)[C@@]2(C)O[C@H]2C3/C=C/C/C=C\CNC(=O)[C@H](Cc2ccccc2)NC1=O` (stereo not given in full), the composite z-score is -0.2 in assay [1]; -0.194 in [2]; 0.569 in assay [3]; 0.533 in the assay with Albumin (Bos taurus); -0.0881 in [5]; -0.128 in assay [6]. Besides, the composite z-score in [7] is 0.848; in [8] it was 0.138; in assay [9], 0.379; with Sam68 (KHDRBS1), 0.456; in assay [10] it was -0.0794; in assay [11], 0.313. For the same compound, the composite z-score was 2.15 in assay [12]; 0.284 in assay [13]; -0.0582 in assay [14]; 0.894 in [15]; 0.515 in assay [16]; 0.31 in [17]. For the same compound, the composite Z-score in assay [4] is 0.376 (inactive). Further, in assay [18], the z-score was 1.22.
Turning to `C=C(COC)/C(=C/C[C@H](OC(C)=O)c1cccc(OCCO)c1)c1cc(C(=O)OC)ccc1OC`, the composite z-score was -0.0146 in assay [1]; -0.201 in [2]; 0.188 in [3]; -0.169 in the assay with Albumin (Bos taurus); -0.0414 in [5]; -0.0649 in assay [6]. For the same compound, the composite z-score in [7] is 0.656; in assay [8] it was 0.193; in assay [9], -0.219; in the assay on Sam68 (KHDRBS1), 0.705; in assay [10], 1.25; in assay [11], -0.0821. The composite z-score in [12] was 0.349; in [13], -0.131; in assay [14], -0.402; in assay [15] it was -0.488; in assay [16], 1.51; in [17], 1.4. For the same compound, the composite Z-score in [4] was 0.211 (inactive). The compound also came in with a z-score in assay [18] of -0.0205.
